Test results taken from PubChem BioAssay AID1986 (Sanford-Burnham Center for Chemical Genomics, 2009).
Hit rate of the full screen: of about 290,000 compounds, about 890 (0.31%) were called active. Cut-off read from the data, not from the text of the source: active = inhibition mostly above about 52% (no sharp cut-off); inactive = mostly below about 76%. What follows is part of a selection rich in actives, with near analogues and random picks from the rest.

Assay: cell-free HIV fusion peptide-binding blockers – biochemical, uHTS, fluorescence dequenching, primary screen (AID 1986)
Conditions: 30 min, stronger effect = higher value
[1] = measured here: repeat confirmation average inhibition, at 18.6 µM

Structure (SMILES)	inhibition (at 20 µM)	inhibition [1] [%]
COc1ccc2nc(NC(=O)Cn3cnc4c(=O)n(C)c(=O)n(C)c43)sc2c1	4% (inactive)	
O=C1NC(=O)/C(=C\c2ccccc2OCc2ccccc2)S1	47.5% (inactive)	
Cc1ccc(-c2c(C#N)c(N)n(-c3ccccc3)c(=O)c2C#N)cc1	-0.6% (inactive)	
CC1=C(C(=O)OCC2CCCO2)C(c2coc3ccc(Cl)cc3c2=O)C2=C(CCCC2=O)N1 (stereo not drawn)	-0.8% (inactive)	
CC1CCN(c2ccc3nnc(CCC(=O)N4CCN(c5ccccc5F)CC4)n3n2)CC1	0.3% (inactive)	
COc1cccc(NC(=O)N2CCC(NC(=O)C(Cc3ccccc3F)NC(C)=O)CC2)c1 (stereo not drawn)	-0.5% (inactive)	
O=C(O)c1cc(-c2ccco2)nn1-c1ccc(Cl)cc1	72.4% (inactive)	4.8
Cc1cc(CSc2ccccc2)ccc1NC(=O)c1ccc(Cl)c([N+](=O)[O-])c1	1.8% (inactive)	
COc1ccc(OC)c(C2Nc3c(Cl)ccc(C(=O)O)c3C3C=CCC32)c1 (stereo not drawn)	38.2% (inactive)	
N#C/C(=C/c1ccc(N2CCCCC2)o1)C(=O)Nc1ccc2ccccc2c1	153% (inactive)	
COc1cccc(CC(=O)NC2CCCN(Cc3ccc(Cl)cc3)C2)c1 (stereo not drawn)	-1% (inactive)	
Cc1ccc2c(c1)c(N=O)c(O)n2Cc1ccc(Cl)cc1	-0.1% (inactive)	
COC(=O)C[n+]1cccc2ccccc21	78.3% (active)	65.6
COc1ccc(CN2CSC(=S)N(Cc3ccc(OC)cc3)C2)cc1	-1.4% (inactive)	
CC1(C)Cc2c(sc(NC(=S)NC(=O)c3ccccc3)c2C(=O)O)CO1	2.8% (inactive)	
C=CCN1C(=O)/C(=C/c2ccc(N(C)C)cc2)S/C1=N\c1nnc(CC)s1	61.5% (active)	
CCCOc1ccc(-c2cc(C(F)(F)F)c(C#N)c(SCC(=O)O)n2)cc1	29.9% (inactive)	
CCC1C/C(=C/c2ccco2)C(=O)/C(=C/c2ccco2)C1 (stereo not drawn)	68.9% (inactive)	0.1
CN(C)c1cccc(NC(=O)c2cccc3ccccc23)c1	-1.2% (inactive)	
Oc1ccc(Cl)cc1N=Nc1ccccc1	-2.6% (inactive)	
Cc1ccc(/C=C2\SC(N3CCCC3)=NC2=O)cc1	-0.9% (inactive)	
O=c1[nH]c2ccccc2nc1/C=C(\O)c1cccs1	66.1% (active)	
CCn1c(SCC(=O)NC(C)C)nnc1-c1cccs1	-1.3% (inactive)	

Structure (SMILES)	inhibition (at 20 µM)	inhibition [1] [%]
O=C1c2ccccc2-c2onc3c(N4CCN(CCO)CC4)cc(N4CCN(C(=O)c5ccco5)CC4)c1c23	5.9% (inactive)	
CCC1(c2ccccc2)NC(=O)N(CC(=O)Nc2ccccc2N2CCCCC2)C1=O (stereo not drawn)	2.6% (inactive)	
Cc1ccc(N2C(=O)/C(=C\c3ccco3)SC2=S)cc1	71.5% (inactive)	-1.2
COc1cc(/C=C(\C#N)c2nc(-c3cc4ccccc4oc3=O)cs2)ccc1O	31.9% (inactive)	
Oc1cccc2ccc(/C=C/c3ccccc3Br)nc12	0.6% (inactive)	
Cc1cc(O)c(CN(C)C)c2c1C(=O)/C(=C/c1ccco1)O2	29.7% (inactive)	
S=C1NC(c2ccccc2)=CC(c2ccccc2)N1 (stereo not drawn)	-0.8% (inactive)	
CC(=O)Nc1ccc(C(=O)N/N=C/C2CC3C=CC2C3)cc1 (stereo not drawn)	-0.7% (inactive)	
CCOc1ccc(NC(=O)CN2CCN(C3c4ccccc4-c4ccccc43)CC2)cc1	0.9% (inactive)	
COc1cccc(/C=N\NC(C)=O)c1OC/C=C/c1ccccc1	0.3% (inactive)	
CCCc1ccc(Oc2coc3cc(OCC(=O)Nc4ccccc4C)ccc3c2=O)cc1	-2.2% (inactive)	
Cc1cc(C)c2c(c1)NC(C(=O)O)C1CC=CC21 (stereo not drawn)	60.2% (active)	
O=C(N/N=C/c1c(F)c(F)c(F)c(F)c1F)c1cccc(S(=O)(=O)N2CCOCC2)c1	0.1% (inactive)	
O=C(CS(=O)(=O)Cc1ccccc1)N1CCN(c2cccc(C(F)(F)F)c2)CC1	4.6% (inactive)	
O=C(N/N=C\c1ccc2c(c1)OCO2)c1ccc(Cn2cc(Br)c([N+](=O)[O-])n2)o1	-2.8% (inactive)	
CC(C)=Cc1oc2ccc([N+](=O)[O-])cc2c1N1CCOCC1	0.3% (inactive)	
COc1ccccc1N1C(=O)C2C(C(=O)c3ccccc3)=NN(c3ccc(C)cc3)C2C1=O (stereo not drawn)	85.1% (active)	102
COc1cc(/C=C(\C#N)C(=O)c2c[nH]c3ccccc23)cc(OC)c1O	62.6% (active)	
Cc1ccc(OCC(=O)N/N=C\c2ccc(-c3cccc(C(=O)O)c3)o2)c(C)c1	56.8% (active)	
CCN1CCN(S(=O)(=O)CC2(C)C3CCC2(C)C(=O)C3Br)CC1 (stereo not drawn)	-1.8% (inactive)	
C/C(=N\NC(=O)c1c[nH]c2ccccc12)c1ccc(C)o1	0.2% (inactive)	
CC(=O)Oc1ccc(/C=N/NC2=NS(=O)(=O)c3ccccc32)cc1	0.3% (inactive)	
O=C(Nc1cccc(C(F)(F)F)c1)/C(=C/c1ccco1)NC(=O)c1cccs1	15.1% (inactive)	

Structure (SMILES)	inhibition (at 20 µM)	inhibition [1] [%]
O=C(CN1c2ccccc2S(=O)(=O)c2ccccc21)NCc1ccccc1	-0.5% (inactive)	
Cc1cccc(C(=O)N/C(=C/c2ccco2)C(=O)N2CCCCCC2)c1	0% (inactive)	
O=C(Nc1ccnn1C1CCN(Cc2ccc(Cl)cc2)CC1)C1CCCC1	1.4% (inactive)	
CSC1=NSC2=NC(=O)/C(=C\c3coc4ccccc4c3=O)C(=N)N12	44.5% (inactive)	
CCSc1nnc(-c2cccs2)o1	1.8% (inactive)	
O=C1/C(=C\c2ccco2)SC(=S)N1C1CCS(=O)(=O)C1 (stereo not drawn)	40.7% (inactive)	
Cc1ccn2c(Nc3ccc4c(c3)OCO4)c(-c3ccccn3)nc2c1	114% (active)	
CC(C)CC1=NN2C(=N)/C(=C\c3coc4ccccc4c3=O)C(=O)N=C2S1	148% (inactive)	
CCOC(=O)/C(=C/C1=CC(=C/N(C)C)/C(=O)O1)C(C)=O	59.4% (active)	65.4
COC/C=C/C1=CC2=CC(=O)C(C)(OC(=O)c3ccco3)C(=O)C2=CO1 (stereo not drawn)	51% (active)	
O=c1/c(=C\c2cccnc2)sc2nc3ccccc3n12	-0.5% (inactive)	
Cc1ccc(S(=O)(=O)NC(=O)c2ccc(-c3ccc(C)c4ccccc34)o2)cc1	23.3% (inactive)	
CN1CCN(c2cc(N3CCN(C(=O)c4ccco4)CC3)c3c4c(onc24)-c2ccccc2C3=O)CC1	5.9% (inactive)	
Cc1c(N=C2N=C(NC(=O)c3cccs3)c3ccccc32)c(=O)n(-c2ccccc2)n1C	75.3% (active)	
COc1ccc(C=C(c2nc3ccccc3s2)c2nc3ccccc3s2)cc1O	57.6% (active)	
COc1ccc(-c2cc(C(F)(F)F)c(C#N)c(SCC(=O)O)n2)cc1	2.9% (inactive)	
CCCCc1ccc(-c2csc(/C(C#N)=C/c3ccco3)n2)cc1	49.9% (inactive)	
CCN(CC)c1ccc(/C=C(\C#N)c2ccccn2)cc1	19.5% (inactive)	
Clc1ccc(Cc2noc(-c3cccs3)n2)cc1	1.2% (inactive)	
O=c1c(Cl)c2oc3ccccc3nc-2c2ccccc12	50.8% (active)	
COc1cc(/C=C2/C(=N)N3C(=NC2=O)SN=C3S(=O)(=O)C(C)C)ccc1OC(=O)c1ccco1	37.9% (inactive)	
CCCn1c(=O)c2sccc2n2c(CCCC(=O)NCc3cccnc3)nnc12	-1.5% (inactive)	
COc1cc(N2CCCC2)c(OC)cc1C=O	-2.7% (inactive)	

Structure (SMILES)	inhibition (at 20 µM)	inhibition [1] [%]
O=C(N/N=C/c1sc2ccccc2c1O)c1ccccc1	95% (active)	
COc1ccccc1OCCCCOc1ccccc1C(C)=O	0.9% (inactive)	
N#CC1(C#N)C(c2ccccc2)OC23CCCCCC2C1(C#N)C(=N)O3 (stereo not drawn)	10% (inactive)	
COc1ccc(C)cc1S(=O)(=O)N1CCN(c2ccccc2)CC1	-0.9% (inactive)	
CS(=O)(=O)C1=NSC2=NC(=O)/C(=C\c3cccn3-c3ccccc3Cl)C(=N)N21	78.5% (active)	
N#CC1=C(N)C(C#N)(C#N)C2(CCC3(CC2)OCCO3)C2CC3(CC=C12)OCCO3 (stereo not drawn)	5.6% (inactive)	
Cc1c(Cl)cccc1NC(=O)N1CCCC1	0.6% (inactive)	
COc1ccc(N=C2S/C(=C\c3ccc(N4CCOCC4)o3)C(=O)N2CCc2c[nH]c3ccccc23)cc1	14.3% (inactive)	
Cc1ccc(NC(=O)CN2C(=O)S/C(=C\c3ccc(-c4cccc(C(=O)O)c4C)o3)C2=O)cc1C	68.7% (inactive)	6.8
Cc1cc(C)c(/C=N/n2c(C)cc(C)c(C#N)c2=O)c(C)c1	-2.5% (inactive)	
C#CCn1c(-c2cccs2)nc2ccccc21	0% (inactive)	
CCc1nnc(NC(=O)c2ccc(OCc3c(C)noc3C)c(OC)c2)s1	0.8% (inactive)	
COC(=O)C1=NN(c2ccc(OC)cc2)C2C(=O)N(c3ccccc3OC)C(=O)C12 (stereo not drawn)	-0.7% (inactive)	
CCN(CC)c1ccc2c(Cl)cc(=O)oc2c1	3.7% (inactive)	
COc1cc(C(=O)NS(=O)(=O)c2ccccc2C)ccc1Cc1cn(C)c2ccc(NC(=O)OC3CCCC3)cc12	55.9% (active)	
COc1ccc2c(c1)c(C(=O)N/N=C/c1cccc(Br)c1)c(C)n2C	0.5% (inactive)	
N#Cc1ccc(CSc2nnc(NC(=O)CN3C(=O)C4CC=CCC4C3=O)s2)cc1 (stereo not drawn)	6.4% (inactive)	
COc1ccc2nc(SCC(=O)Nc3nonc3C)[nH]c2c1	0.1% (inactive)	
Cc1ccc(-c2cc3c(n2-c2ccc(C(=O)O)cc2)CCCC3=O)cc1	9.8% (inactive)	
Cc1ccc(N(CC(=O)NCc2ccccc2Cl)S(=O)(=O)c2cccs2)cc1	0.6% (inactive)	
Cc1sccc1C1C(C#N)=C(N)SC(N)=C1C#N	32.9% (inactive)	
Cc1ccc(C(=O)N2CCCC(Nc3cccc(F)c3)C2)cc1N1CCNC1=O (stereo not drawn)	0% (inactive)	
